# Results from PubChem BioAssay (NCI).
# About 79,000 compounds went through this panel and 15% of them were active in at least one assay; those are over-represented in the sample as a whole. A number with no mark means an inactive call. Calls of active or inactive are those of the source. Cut-off read from the data, not from the text of the source: active = growth inhibition above about 70%; inactive = the rest.
# Key:
# [1] = NCI Yeast Anticancer Drug Screen. Data for the rad52 strain (AID 147);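 note: 0% = growth of vehicle-treated control cultures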; settings: S. cerevisiae rad52 mutant growth inhibition, stronger effect = higher value
# In short: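 Measured: yeast growth inhibition. System: strain with a defined DNA damage repair alteration. Reference: vehicle-treated control cultures.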
# [2] = NCI Yeast Anticancer Drug Screen. Data for the rad50EPP+ strain (AID 151);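 note: 0% = growth of vehicle-treated control cultures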; settings: S. cerevisiae rad50 mutant strain, stronger effect = higher value
# In short: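 One strain with a rad50 alteration (rad50EPP+) was compound-treated, its growth then compared to that of vehicle controls.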
# [3] = NCI Yeast Anticancer Drug Screen. Data for the rad50 strain (AID 155);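 note: 0% = growth of vehicle-only cultures of the same strain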; settings: S. cerevisiae rad50 strain growth inhibition, stronger effect = higher value
# In short: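 A DNA repair-deficient yeast mutant serves as the test organism; compound-induced growth inhibition is calculated against vehicle-treated cells.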
# [4] = NCI Yeast Anticancer Drug Screen. Data for the mec2-1 strain (AID 157); settings: S. cerevisiae mec2-1 strain, stronger effect = higher value
# In short: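 Test agents were screened against the mec2-1 yeast strain, with defined DNA repair or cell cycle alteration. Growth was scored as inhibition against vehicle-only controls.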
# [5] = NCI Yeast Anticancer Drug Screen. Data for the rad14 strain (AID 159);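 note: 0% = growth of vehicle-treated control cultures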; settings: S. cerevisiae rad14 strain growth inhibition, stronger effect = higher value
# In short: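 Vehicle-treated cultures served as the baseline for growth inhibition of a DNA repair-mutant yeast strain exposed to each compound.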
# [6] = NCI Yeast Anticancer Drug Screen. Data for the sgs1 mgt1 strain (AID 161);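 note: 0% = growth of cultures given vehicle only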; settings: S. cerevisiae sgs1 mgt1 strain, stronger effect = higher value
# In short: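 Genetically altered yeast, compound exposure, growth inhibition relative to vehicle.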
# [7] = NCI Yeast Anticancer Drug Screen. Data for the CLN2oe strain (AID 163);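 note: 0% = growth of vehicle-only control cultures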; settings: S. cerevisiae CLN2oe strain, stronger effect = higher value
# In short: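 Here, growth inhibition in a cell-cycle-altered yeast strain after compound exposure was quantified against vehicle control growth.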
# [8] = NCI Yeast Anticancer Drug Screen. Data for the cln2 rad14 strain (AID 165);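 note: 0% = growth equal to vehicle treated cultures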; settings: S. cerevisiae cln2 rad14 strain, stronger effect = higher value
# In short: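 Growth of compound-exposed yeast (cln2 rad14 genotype) measured and expressed as inhibition relative to vehicle.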
# [9] = NCI Yeast Anticancer Drug Screen. Data for the bub3 strain (AID 167); settings: S. cerevisiae bub3 mutant strain, stronger effect = higher value
# In short: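 Inhibition values come from growth of compound-treated mutant yeast normalised to vehicle-treated controls.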
# [10] = NCI Yeast Anticancer Drug Screen. Data for the wt2 strain (AID 169);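 note: 0% = growth of vehicle-treated yeast cultures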; settings: S. cerevisiae wt2 strain growth inhibition, stronger effect = higher value
# In short: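 Genetically defined yeast strains from a DNA-repair/cell-cycle panel were used. Compound-exposed yeast growth was measured, and the inhibition was calculated relative to vehicle treatment.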
# [11] = NCI Yeast Anticancer Drug Screen. Data for the mlh1 strain (AID 171);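 note: 0% = growth of vehicle-treated control cultures of the same strain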; settings: S. cerevisiae mlh1 strain growth inhibition, stronger effect = higher value
# In short: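 Here the genetically defined yeast mutant is grown with each compound, and the extent to which its growth falls below that of vehicle-exposed cells is reported.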
# [12] = NCI Yeast Anticancer Drug Screen. Data for the sgs1 strain (AID 173);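 note: 0% = growth of vehicle-only control cultures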; settings: S. cerevisiae sgs1 mutant, stronger effect = higher value
# In short: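 Relative growth inhibition, referenced to vehicle, was determined in a yeast strain with a defined alteration affecting DNA damage repair or cell cycle control after compound exposure.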
# [13] = NCI Yeast Anticancer Drug Screen. Data for the mlh1 rad18 strain (AID 175); settings: S. cerevisiae mlh1 rad18 strain growth inhibition, stronger effect = higher value
# In short: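 In this whole-cell yeast screen, a strain with altered DNA damage repair is challenged with compound, and its growth is measured against matched vehicle-treated controls.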
# [14] = NCI Yeast Anticancer Drug Screen. Data for the rad18 strain (AID 177); settings: S. cerevisiae rad18 mutant growth inhibition, stronger effect = higher value
# In short: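 Screen uses a yeast strain with a defined lesion in DNA damage repair; compound effect is read as loss of growth compared to untreated vehicle cultures.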
# [15] = at 5.0 µM (retest, dose inferred, filed as 0.5)
# [16] = at 50.0 µM (retest, dose inferred, filed as 5.0)
structure (smiles),measurement,setting,value
O=C1c2cccnc2C(=O)C2C3C=CC(C3)C12 (stereo not drawn),growth inhibition,[1]; at 1.2 µM,12%
same,growth inhibition,[1]; at 3.7 µM,35%
same,growth inhibition,[1]; at 11.0 µM,78% (active)
same,growth inhibition,[1]; at 33.0 µM,94% (active)
same,growth inhibition,[1]; at 100.0 µM,98% (active)
same,growth inhibition,[2]; at 1.2 µM,30%
same,growth inhibition,[2]; at 3.7 µM,82% (active)
same,growth inhibition,[2]; at 11.0 µM,92% (active)
same,growth inhibition,[2]; at 33.0 µM,96% (active)
same,growth inhibition,[2]; at 100.0 µM,97% (active)
same,growth inhibition,[3]; at 1.2 µM,31%
same,growth inhibition,[3]; at 3.7 µM,73% (active)
same,growth inhibition,[3]; [15],29%
same,growth inhibition,[3]; at 11.0 µM,91% (active)
same,growth inhibition,[3]; at 33.0 µM,97% (active)
same,growth inhibition,[3]; [16],96% (active)
same,growth inhibition,[3]; at 50.0 µM,99.4% (active)
same,growth inhibition,[3]; at 100.0 µM,94% (active)
same,growth inhibition,[4]; at 1.2 µM,19%
same,growth inhibition,[4]; at 3.7 µM,34%
same,growth inhibition,[4]; [15],37%
same,growth inhibition,[4]; at 11.0 µM,87% (active)
same,growth inhibition,[4]; at 33.0 µM,98% (active)
same,growth inhibition,[4]; [16],98% (active)
same,growth inhibition,[4]; at 50.0 µM,99.5% (active)
same,growth inhibition,[4]; at 100.0 µM,99% (active)
same,growth inhibition,[5]; at 1.2 µM,20%
same,growth inhibition,[5]; at 3.7 µM,44%
same,growth inhibition,[5]; at 11.0 µM,87% (active)
same,growth inhibition,[5]; at 33.0 µM,99% (active)
same,growth inhibition,[5]; at 100.0 µM,99% (active)
same,growth inhibition,[6]; [15],56%
same,growth inhibition,[6]; [16],98% (active)
same,growth inhibition,[6]; at 50.0 µM,99.2% (active)
same,growth inhibition,[7]; at 1.2 µM,10%
same,growth inhibition,[7]; at 3.7 µM,16%
same,growth inhibition,[7]; at 11.0 µM,30%
same,growth inhibition,[7]; at 33.0 µM,75% (active)
same,growth inhibition,[7]; at 100.0 µM,97% (active)
same,growth inhibition,[8]; [15],-31%
same,growth inhibition,[8]; [16],85% (active)
same,growth inhibition,[8]; at 50.0 µM,45.5%
same,growth inhibition,[9]; at 1.2 µM,9%
same,growth inhibition,[9]; at 3.7 µM,30%
same,growth inhibition,[9]; [15],57%
same,growth inhibition,[9]; at 11.0 µM,72% (active)
same,growth inhibition,[9]; at 33.0 µM,95% (active)
same,growth inhibition,[9]; [16],98% (active)
same,growth inhibition,[9]; at 50.0 µM,98.4% (active)
same,growth inhibition,[9]; at 100.0 µM,99% (active)
same,growth inhibition,[10]; at 1.2 µM,16%
same,growth inhibition,[10]; at 3.7 µM,36%
same,growth inhibition,[10]; at 11.0 µM,78% (active)
same,growth inhibition,[10]; at 33.0 µM,97% (active)
same,growth inhibition,[10]; at 100.0 µM,99% (active)
same,growth inhibition,[11]; at 1.2 µM,28%
same,growth inhibition,[11]; at 3.7 µM,55%
same,growth inhibition,[11]; at 11.0 µM,92% (active)
same,growth inhibition,[11]; at 33.0 µM,98% (active)
same,growth inhibition,[11]; at 100.0 µM,99% (active)
same,growth inhibition,[12]; at 1.2 µM,18%
same,growth inhibition,[12]; at 3.7 µM,36%
same,growth inhibition,[12]; at 11.0 µM,75% (active)
same,growth inhibition,[12]; at 33.0 µM,93% (active)
same,growth inhibition,[12]; at 100.0 µM,98% (active)
same,growth inhibition,[13]; [15],72% (active)
same,growth inhibition,[13]; [16],98% (active)
same,growth inhibition,[13]; at 50.0 µM,99.2% (active)
same,growth inhibition,[14]; at 1.2 µM,29%
same,growth inhibition,[14]; at 3.7 µM,76% (active)
same,growth inhibition,[14]; at 11.0 µM,91% (active)
same,growth inhibition,[14]; at 33.0 µM,96% (active)
same,growth inhibition,[14]; at 100.0 µM,97% (active)
